Assay results published in paper PMC7862700, “An all-to-all approach to the identification of sequence-specific readers for epigenetic DNA modifications on cytosine”.

Assays:
Test in all cases: DAPPL (digital affinity profiling via proximity ligation, sequencing); 10 mM Tris-HCl pH 7.5, 50 mM NaCl, 1 mM DTT, 4% glycerol, room temperature, 30 min; GST-TFs on glutathione beads, 16-mer random dsDNA library, 0.1% formaldehyde crosslink after washing; high values mean tight binding
FEV = target: T1, FEV (Homo sapiens, UniProt Q99581 1-238); conditions: protein: recombinant; tags: N-terminal GST; dsDNA, one strand shown
T1 sequence: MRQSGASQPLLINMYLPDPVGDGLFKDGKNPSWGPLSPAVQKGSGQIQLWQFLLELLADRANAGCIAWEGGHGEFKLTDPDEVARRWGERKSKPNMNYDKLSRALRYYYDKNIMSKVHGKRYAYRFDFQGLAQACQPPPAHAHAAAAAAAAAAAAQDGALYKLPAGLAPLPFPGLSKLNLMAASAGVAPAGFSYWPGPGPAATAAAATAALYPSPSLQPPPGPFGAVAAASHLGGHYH
Method in brief: (§1)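 Yeast served to express human transcription factors as GST fusions, which were then captured on glutathione beads and labelled with DNA barcodes. Pooled with a tag-only sample, they were incubated with 200 nmole of a 16-mer random double-stranded DNA library for 30 min at room temperature in Tris/NaCl/DTT/glycerol buffer, washed, crosslinked with 0.1% formaldehyde, ligated by proximity, amplified by PCR and sequenced. Dividing each hexamer's read frequency for a factor by its frequency for the tag-only sample gives the binding signal.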

ETV5 = ETV5 (Homo sapiens, UniProt P41161 1-510); conditions: protein: recombinant; tags: N-terminal GST; dsDNA, one strand shown
Method in brief: as §1

HSF1 = HSF1 (Homo sapiens, UniProt Q00613 1-529); conditions: protein: recombinant; tags: N-terminal GST; chain copies: 3; dsDNA, one strand shown
Method in brief: as §1

SPIC = target: T2, SPIC (Homo sapiens, UniProt Q8N5J4 1-248); conditions: protein: recombinant; tags: N-terminal GST; dsDNA, one strand shown
T2 sequence: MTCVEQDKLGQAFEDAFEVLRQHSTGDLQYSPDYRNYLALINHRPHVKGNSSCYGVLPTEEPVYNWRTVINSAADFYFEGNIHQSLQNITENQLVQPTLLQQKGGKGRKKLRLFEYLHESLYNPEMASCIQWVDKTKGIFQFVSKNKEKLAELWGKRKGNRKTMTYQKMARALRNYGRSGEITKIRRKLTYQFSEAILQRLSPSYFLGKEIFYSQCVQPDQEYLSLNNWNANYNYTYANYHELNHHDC
Method in brief: as §1

ELF4 = ELF4 (Homo sapiens, UniProt Q99607 1-663); conditions: protein: recombinant; tags: N-terminal GST; dsDNA, one strand shown
Method in brief: as §1

ELK4 = target: T3, ELK4 (Homo sapiens, UniProt P28324-2 1-405); conditions: protein: recombinant; tags: N-terminal GST; dsDNA, one strand shown
T3 sequence: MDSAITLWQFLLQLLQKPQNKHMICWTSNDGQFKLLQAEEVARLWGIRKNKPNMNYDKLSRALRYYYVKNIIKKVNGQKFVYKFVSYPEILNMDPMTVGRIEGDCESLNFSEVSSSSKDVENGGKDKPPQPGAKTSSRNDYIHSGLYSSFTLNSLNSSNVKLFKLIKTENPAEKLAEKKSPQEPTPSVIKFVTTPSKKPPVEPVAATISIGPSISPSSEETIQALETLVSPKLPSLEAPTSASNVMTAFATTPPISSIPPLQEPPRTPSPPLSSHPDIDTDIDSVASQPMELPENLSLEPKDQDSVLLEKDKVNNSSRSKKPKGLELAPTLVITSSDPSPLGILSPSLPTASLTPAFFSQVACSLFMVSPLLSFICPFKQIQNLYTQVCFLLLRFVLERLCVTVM
Method in brief: as §1

ETV2 = target: T4, ETV2 (Homo sapiens, UniProt O00321 1-342); conditions: protein: recombinant; tags: N-terminal GST; dsDNA, one strand shown
T4 sequence: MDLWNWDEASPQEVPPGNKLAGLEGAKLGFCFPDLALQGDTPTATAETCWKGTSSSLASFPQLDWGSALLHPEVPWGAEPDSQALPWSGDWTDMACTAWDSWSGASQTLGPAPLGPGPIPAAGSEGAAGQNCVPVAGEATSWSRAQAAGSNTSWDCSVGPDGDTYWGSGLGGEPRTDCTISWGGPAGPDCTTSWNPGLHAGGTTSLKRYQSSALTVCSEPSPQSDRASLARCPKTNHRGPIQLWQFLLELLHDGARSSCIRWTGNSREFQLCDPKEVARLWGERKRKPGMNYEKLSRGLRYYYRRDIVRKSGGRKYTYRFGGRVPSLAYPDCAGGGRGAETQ
Method in brief: as §1

ELF3 = target: T5, ELF3 (Homo sapiens, UniProt P78545 1-371); conditions: protein: recombinant; tags: N-terminal GST; dsDNA, one strand shown
T5 sequence: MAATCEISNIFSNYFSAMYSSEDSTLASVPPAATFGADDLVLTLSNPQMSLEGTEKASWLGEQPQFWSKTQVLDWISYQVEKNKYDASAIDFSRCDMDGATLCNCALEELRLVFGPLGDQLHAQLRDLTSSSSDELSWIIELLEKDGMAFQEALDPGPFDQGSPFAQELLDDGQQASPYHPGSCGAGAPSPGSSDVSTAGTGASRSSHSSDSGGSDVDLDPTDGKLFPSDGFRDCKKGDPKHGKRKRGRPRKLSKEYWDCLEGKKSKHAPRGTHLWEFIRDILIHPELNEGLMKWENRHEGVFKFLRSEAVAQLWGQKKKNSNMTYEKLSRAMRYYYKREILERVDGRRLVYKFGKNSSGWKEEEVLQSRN
Method in brief: as §1

CRX = CRX (Homo sapiens, UniProt O43186 1-299); conditions: protein: recombinant; tags: N-terminal GST; dsDNA, one strand shown
Method in brief: as §1

ETV1 = ETV1 (Homo sapiens, UniProt P50549 1-477); conditions: protein: recombinant; tags: N-terminal GST; dsDNA, one strand shown
Method in brief: as §1

ERF = target: T6, ERF (Homo sapiens, UniProt P50548 1-548); conditions: protein: recombinant; tags: N-terminal GST; dsDNA, one strand shown
T6 sequence: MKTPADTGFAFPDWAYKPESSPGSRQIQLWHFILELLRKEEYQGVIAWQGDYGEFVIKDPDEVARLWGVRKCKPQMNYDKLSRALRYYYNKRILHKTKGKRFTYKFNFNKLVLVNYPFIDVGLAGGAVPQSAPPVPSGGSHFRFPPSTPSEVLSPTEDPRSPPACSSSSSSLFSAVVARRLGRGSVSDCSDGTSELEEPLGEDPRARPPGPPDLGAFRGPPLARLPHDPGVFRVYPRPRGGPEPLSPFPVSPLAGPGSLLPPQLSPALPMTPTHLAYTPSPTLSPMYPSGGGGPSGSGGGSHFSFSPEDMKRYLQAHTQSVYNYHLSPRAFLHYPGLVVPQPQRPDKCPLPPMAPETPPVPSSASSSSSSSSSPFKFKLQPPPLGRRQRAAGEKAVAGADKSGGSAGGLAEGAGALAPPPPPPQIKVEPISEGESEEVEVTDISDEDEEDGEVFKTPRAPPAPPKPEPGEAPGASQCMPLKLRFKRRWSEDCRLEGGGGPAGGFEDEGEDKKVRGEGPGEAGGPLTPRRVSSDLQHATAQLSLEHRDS
Method in brief: as §1

ETV3L = target: T7, ETV3L (Homo sapiens, UniProt Q6ZN32 1-361); conditions: protein: recombinant; tags: N-terminal GST; dsDNA, one strand shown
T7 sequence: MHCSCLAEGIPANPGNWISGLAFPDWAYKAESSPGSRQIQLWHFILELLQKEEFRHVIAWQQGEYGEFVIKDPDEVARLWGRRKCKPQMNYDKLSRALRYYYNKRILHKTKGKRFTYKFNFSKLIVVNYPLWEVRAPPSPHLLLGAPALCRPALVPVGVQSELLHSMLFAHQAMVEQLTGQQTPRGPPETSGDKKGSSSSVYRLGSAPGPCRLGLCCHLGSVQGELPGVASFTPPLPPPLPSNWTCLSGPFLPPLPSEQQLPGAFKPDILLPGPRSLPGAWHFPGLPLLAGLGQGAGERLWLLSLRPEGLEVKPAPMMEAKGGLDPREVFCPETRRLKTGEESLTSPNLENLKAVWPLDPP
Method in brief: as §1

ETS2 = target: T8, ETS2 (Homo sapiens, UniProt P15036 1-469); conditions: protein: recombinant; tags: N-terminal GST; dsDNA, one strand shown
T8 sequence: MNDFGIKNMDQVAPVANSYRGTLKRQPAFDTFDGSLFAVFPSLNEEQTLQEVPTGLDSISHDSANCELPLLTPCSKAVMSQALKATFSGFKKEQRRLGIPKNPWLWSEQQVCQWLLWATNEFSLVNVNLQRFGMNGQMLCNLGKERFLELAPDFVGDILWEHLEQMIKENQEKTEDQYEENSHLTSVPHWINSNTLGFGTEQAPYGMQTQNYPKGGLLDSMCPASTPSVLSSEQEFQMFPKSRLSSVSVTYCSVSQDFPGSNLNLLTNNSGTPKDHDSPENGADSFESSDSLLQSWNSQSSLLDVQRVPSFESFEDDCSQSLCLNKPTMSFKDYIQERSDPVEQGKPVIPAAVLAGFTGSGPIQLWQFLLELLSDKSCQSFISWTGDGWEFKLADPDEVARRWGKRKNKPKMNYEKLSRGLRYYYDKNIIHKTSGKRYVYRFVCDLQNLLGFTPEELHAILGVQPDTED
Method in brief: as §1

SPDEF = target: T9, SPDEF (Homo sapiens, UniProt O95238 1-335); conditions: protein: recombinant; tags: N-terminal GST; dsDNA, one strand shown
T9 sequence: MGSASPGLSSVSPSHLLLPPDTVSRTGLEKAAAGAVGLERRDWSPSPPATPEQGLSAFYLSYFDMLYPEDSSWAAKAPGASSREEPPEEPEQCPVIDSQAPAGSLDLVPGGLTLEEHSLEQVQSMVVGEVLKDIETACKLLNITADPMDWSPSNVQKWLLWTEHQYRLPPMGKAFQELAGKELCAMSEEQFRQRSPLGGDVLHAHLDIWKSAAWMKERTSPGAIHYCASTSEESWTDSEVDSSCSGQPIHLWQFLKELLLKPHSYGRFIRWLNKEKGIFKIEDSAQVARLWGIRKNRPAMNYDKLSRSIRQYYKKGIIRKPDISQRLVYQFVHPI
Method in brief: as §1

ETV7 = target: T10, ETV7 (Homo sapiens, UniProt Q9Y603 1-341); conditions: protein: recombinant; tags: N-terminal GST; dsDNA, one strand shown
T10 sequence: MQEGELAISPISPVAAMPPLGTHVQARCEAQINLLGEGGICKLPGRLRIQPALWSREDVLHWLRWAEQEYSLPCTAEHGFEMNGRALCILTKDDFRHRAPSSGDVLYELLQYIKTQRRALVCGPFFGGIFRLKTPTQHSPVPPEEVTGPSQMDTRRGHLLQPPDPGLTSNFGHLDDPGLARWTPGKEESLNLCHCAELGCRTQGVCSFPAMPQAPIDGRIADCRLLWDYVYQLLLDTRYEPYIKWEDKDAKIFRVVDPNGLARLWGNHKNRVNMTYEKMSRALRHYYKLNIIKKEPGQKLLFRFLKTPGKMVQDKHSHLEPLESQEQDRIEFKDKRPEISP
Method in brief: as §1

ELF5 = target: T11, ELF5 (Homo sapiens, UniProt Q9UKW6-2 1-255); conditions: protein: recombinant; tags: N-terminal GST; dsDNA, one strand shown
T11 sequence: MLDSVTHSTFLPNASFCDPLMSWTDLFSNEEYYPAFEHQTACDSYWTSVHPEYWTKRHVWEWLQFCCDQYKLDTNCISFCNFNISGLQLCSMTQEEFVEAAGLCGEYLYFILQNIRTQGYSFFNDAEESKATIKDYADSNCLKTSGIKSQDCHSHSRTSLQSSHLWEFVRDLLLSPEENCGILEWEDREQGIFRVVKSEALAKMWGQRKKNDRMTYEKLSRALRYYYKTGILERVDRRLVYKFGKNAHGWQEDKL
Method in brief: as §1

ETV3 = target: T12, ETV3 (Homo sapiens, UniProt P41162-2 1-143); conditions: protein: recombinant; tags: N-terminal GST; dsDNA, one strand shown
T12 sequence: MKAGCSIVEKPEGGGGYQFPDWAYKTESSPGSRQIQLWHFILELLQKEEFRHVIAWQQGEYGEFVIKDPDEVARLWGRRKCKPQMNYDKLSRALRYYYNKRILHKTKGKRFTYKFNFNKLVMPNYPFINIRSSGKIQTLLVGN
Method in brief: as §1

ETV6 = ETV6 (Homo sapiens, UniProt P41212 1-452); conditions: protein: recombinant; tags: N-terminal GST; dsDNA, one strand shown
Method in brief: as §1

ETV6, sequence (P41212 whole entry): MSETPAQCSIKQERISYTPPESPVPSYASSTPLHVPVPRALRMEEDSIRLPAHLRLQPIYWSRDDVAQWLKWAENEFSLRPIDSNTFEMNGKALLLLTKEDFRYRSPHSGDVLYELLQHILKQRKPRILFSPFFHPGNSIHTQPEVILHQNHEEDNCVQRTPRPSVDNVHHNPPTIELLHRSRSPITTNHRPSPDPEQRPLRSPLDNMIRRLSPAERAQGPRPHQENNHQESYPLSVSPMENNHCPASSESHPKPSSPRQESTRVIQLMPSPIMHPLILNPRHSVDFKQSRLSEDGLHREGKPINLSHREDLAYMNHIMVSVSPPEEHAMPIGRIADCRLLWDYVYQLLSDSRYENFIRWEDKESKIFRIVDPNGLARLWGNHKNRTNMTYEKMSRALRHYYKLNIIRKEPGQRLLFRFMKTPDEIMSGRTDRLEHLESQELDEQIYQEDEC
ELF4, sequence (Q99607 whole entry): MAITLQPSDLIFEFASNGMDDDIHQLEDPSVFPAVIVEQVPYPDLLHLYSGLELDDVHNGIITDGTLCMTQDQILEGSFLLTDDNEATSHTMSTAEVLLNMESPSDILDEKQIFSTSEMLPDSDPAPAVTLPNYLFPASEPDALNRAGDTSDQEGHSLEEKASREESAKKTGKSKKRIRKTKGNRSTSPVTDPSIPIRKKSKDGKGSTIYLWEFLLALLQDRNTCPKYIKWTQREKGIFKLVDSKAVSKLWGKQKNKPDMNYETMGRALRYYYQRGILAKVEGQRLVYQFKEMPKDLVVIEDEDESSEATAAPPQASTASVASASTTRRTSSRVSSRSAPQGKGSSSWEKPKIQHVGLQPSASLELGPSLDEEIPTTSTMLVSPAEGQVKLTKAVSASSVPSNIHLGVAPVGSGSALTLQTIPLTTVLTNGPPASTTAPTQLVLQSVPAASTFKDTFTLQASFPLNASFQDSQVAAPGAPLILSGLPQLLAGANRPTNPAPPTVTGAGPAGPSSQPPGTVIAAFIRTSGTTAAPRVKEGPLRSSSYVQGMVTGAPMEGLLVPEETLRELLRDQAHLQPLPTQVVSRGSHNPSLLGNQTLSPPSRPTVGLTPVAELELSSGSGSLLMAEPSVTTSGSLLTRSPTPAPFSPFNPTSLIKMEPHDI
ETV5, sequence (P41161 whole entry): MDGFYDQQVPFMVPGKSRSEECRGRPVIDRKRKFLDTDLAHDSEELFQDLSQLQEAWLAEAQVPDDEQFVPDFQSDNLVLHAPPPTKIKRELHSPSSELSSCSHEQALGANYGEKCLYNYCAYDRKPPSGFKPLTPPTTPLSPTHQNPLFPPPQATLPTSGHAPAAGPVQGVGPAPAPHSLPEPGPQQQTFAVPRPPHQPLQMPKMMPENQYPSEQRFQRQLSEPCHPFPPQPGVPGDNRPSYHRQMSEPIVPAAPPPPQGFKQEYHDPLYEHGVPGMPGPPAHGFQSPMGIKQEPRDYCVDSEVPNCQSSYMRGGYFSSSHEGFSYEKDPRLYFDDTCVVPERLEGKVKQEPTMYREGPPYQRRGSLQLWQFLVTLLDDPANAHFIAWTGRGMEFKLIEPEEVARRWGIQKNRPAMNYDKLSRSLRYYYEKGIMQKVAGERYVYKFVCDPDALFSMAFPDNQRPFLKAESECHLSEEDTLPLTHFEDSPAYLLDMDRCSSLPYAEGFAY
ETV1, sequence (P50549 whole entry): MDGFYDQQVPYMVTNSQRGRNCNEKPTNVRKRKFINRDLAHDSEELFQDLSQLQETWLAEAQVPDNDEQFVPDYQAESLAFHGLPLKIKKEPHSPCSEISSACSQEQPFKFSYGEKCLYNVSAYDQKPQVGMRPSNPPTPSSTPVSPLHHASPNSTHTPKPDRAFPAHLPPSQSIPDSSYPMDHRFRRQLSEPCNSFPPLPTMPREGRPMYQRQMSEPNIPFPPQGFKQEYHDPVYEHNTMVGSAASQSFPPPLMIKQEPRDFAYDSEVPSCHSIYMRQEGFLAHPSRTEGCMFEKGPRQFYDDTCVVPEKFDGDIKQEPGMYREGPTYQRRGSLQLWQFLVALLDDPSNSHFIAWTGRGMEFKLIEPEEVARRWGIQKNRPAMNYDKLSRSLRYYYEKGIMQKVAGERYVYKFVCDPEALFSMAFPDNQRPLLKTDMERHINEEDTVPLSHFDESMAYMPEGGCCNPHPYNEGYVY
CRX, sequence (O43186 whole entry): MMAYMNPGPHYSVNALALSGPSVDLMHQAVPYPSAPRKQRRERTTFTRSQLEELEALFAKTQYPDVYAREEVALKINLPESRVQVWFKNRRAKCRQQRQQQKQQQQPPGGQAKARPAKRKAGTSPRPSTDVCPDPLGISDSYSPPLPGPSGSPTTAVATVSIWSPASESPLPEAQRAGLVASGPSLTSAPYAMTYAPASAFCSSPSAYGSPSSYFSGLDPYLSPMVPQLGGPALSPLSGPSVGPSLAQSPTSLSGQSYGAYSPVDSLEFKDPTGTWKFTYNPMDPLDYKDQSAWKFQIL
HSF1, sequence (Q00613 whole entry): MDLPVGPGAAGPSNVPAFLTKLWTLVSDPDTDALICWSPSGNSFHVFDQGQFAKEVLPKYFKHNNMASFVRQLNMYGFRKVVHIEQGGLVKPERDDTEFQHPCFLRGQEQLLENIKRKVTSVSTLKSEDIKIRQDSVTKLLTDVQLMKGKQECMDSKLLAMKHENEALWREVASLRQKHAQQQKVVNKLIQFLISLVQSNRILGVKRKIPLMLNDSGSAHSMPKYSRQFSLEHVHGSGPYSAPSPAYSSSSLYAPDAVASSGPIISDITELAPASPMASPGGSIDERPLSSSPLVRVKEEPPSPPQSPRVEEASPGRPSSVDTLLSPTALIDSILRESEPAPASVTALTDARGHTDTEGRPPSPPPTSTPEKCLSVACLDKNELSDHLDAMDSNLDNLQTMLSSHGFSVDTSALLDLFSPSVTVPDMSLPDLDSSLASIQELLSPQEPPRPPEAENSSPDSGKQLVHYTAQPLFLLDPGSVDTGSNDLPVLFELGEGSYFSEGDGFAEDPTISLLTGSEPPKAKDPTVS

**Q.** What does the source list for GGTATT?
**A.** binding signal (FEV): 1.1 fold enrichment (6-mer frequency, TF over GST control); binding signal (ETV5): 1.16 fold enrichment (6-mer frequency, TF over GST control); binding signal (HSF1): 1.39 fold enrichment (6-mer frequency, TF over GST control); binding signal (SPIC): 1.14 fold enrichment (6-mer frequency, TF over GST control); binding signal (ELF4): 1.12 fold enrichment (6-mer frequency, TF over GST control); binding signal (ELK4): 1.14 fold enrichment (6-mer frequency, TF over GST control); binding signal (ETV2): 1.12 fold enrichment (6-mer frequency, TF over GST control); binding signal (ELF3): 1.1 fold enrichment (6-mer frequency, TF over GST control); binding signal (CRX): 1.66 fold enrichment (6-mer frequency, TF over GST control); binding signal (ETV1): 1.16 fold enrichment (6-mer frequency, TF over GST control); binding signal (ERF): 1.2 fold enrichment (6-mer frequency, TF over GST control); binding signal (ETV3L): 1.18 fold enrichment (6-mer frequency, TF over GST control); binding signal (ETS2): 1.2 fold enrichment (6-mer frequency, TF over GST control); binding signal (SPDEF): 1.27 fold enrichment (6-mer frequency, TF over GST control); binding signal (ETV7): 1.24 fold enrichment (6-mer frequency, TF over GST control); binding signal (ELF5): 1.16 fold enrichment (6-mer frequency, TF over GST control); binding signal (ETV3): 1.12 fold enrichment (6-mer frequency, TF over GST control); binding signal (ETV6): 1.24 fold enrichment (6-mer frequency, TF over GST control)
